# According to ChEMBL document CHEMBL3433997, “St. Jude Leishmania screening dataset” (2016):
# Tests used:
# Assay type in all cases: functional
# [1] = molecular target: Solute carrier family 2, facilitated glucose transporter member 1 (Homo sapiens) (UniProt P11166); experiment: ST_JUDE_LEISH: Cytotoxicity at 2uM final concentration against transgenic Leishmania Mexicana promastigotes LmGLUT1 that are glucose transport deficient and complemented with the human glucose transporter GLUT1. Activity is measured by DNA content using SYBR green in vitro
# Solute carrier family 2, facilitated glucose transporter member 1 (Homo sapiens), sequence (P11166 whole entry): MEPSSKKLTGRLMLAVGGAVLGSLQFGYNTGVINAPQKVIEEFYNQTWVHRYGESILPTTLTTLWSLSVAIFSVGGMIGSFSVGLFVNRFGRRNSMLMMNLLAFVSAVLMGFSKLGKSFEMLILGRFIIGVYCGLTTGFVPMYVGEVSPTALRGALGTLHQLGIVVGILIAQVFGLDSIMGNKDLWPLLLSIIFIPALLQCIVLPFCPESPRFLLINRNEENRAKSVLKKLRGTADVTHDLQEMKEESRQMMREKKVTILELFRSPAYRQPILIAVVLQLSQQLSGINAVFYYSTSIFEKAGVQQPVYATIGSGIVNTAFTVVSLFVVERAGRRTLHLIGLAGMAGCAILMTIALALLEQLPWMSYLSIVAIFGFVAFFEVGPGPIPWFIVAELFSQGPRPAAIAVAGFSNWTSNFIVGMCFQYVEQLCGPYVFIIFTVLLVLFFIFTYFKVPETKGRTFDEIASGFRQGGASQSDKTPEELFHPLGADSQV
# [2] = molecular target: Hexose transporter 1 (Plasmodium falciparum) (UniProt O97467); experiment: ST_JUDE_LEISH: Cytotoxicity at 2uM final concentration against transgenic Leishmania Mexicana promastigotes LmPfHT that are glucose transport deficient and complemented with the Plasmodium falciparum hexose transporter. Activity is measured by DNA content using SYBR green in vitro
# [3] = molecular target: Glucose transporter (Leishmania mexicana) (UniProt O61059); experiment: ST_JUDE_LEISH: Cytotoxicity at 2uM final concentration against transgenic Leishmania Mexicana promastigotes LmGT2 that are glucose transport deficient and complemented with the L. Mexicana glucose transporter 2. Activity is measured by DNA content using SYBR green in vitro
Structure (SMILES),inhibition [1],inhibition [2],inhibition [3]
CC(=O)N1N=C(c2ccc(Cl)cc2)Sc2c1nc(C1CCCCC1)n2C(C)=O,-0.67%,0.1%,-0.39%
Nc1ccc2[nH]cc(C3CCN(CCC4CCN(C(=O)/C=C/c5ccc(Cl)c(Cl)c5)CC4)CC3)c2n1,1.27%,-0.31%,-0.02%
CCCCC#Cc1cnc2nc(N)[nH]c(=O)c2n1,1.66%,1.03%,0.91%
O=C(NCCCCN1CCC(c2ccc(C(F)(F)F)cc2C(F)(F)F)CC1)c1ccc(NC(=O)c2ccc(Cl)cc2)cc1,0.67%,3.98%,-1.54%
Cc1nc(NCc2ccccc2)cc(Nc2cc(NCc3ccccc3)nc(C)n2)n1,4.26%,3.76%,1.98%
N#Cc1ccc2[nH]cc(-c3cn4cc(SC5CCCC5)ccc4n3)c2c1,0.43%,1.11%,1.09%
CNc1nc(Nc2ccccc2C)nc2ccccc12,33.8%,34.3%,18.3%
O=C(/C=C/c1ccc(Cl)c(Cl)c1)NCCCCCCN1CCN(C(=O)Nc2cc(F)cc(F)c2)CC1,5.47%,5.75%,7.38%
O=C(NC1CCN(CCCc2ccccc2)CC1)c1ccc(-c2cccc(C(F)(F)F)c2)s1,1.95%,1.23%,3.77%
CCC(Cc1cnc2nc(N)nc(N)c2n1)c1ccc(C(=O)O)cc1 (stereo unspecified),1.41%,1.88%,2.49%
O=C(Nc1cccc(-c2ccc(-c3nc4cc(C(F)(F)F)ccc4[nH]3)s2)c1)c1ccncc1,8.37%,8.56%,7.24%
COc1cccc(-c2csc(C(=O)NCC3CCN(Cc4ccc(C(C)C)cc4)C3)c2)c1 (stereo unspecified),-0.64%,-1.41%,0.03%
